From PubChem BioAssay
In the library only some 4% were active in any assay of this set; here they are far more common.
p53null 32C tox – selectivity test: cytotoxicity in p53 null cells, permissive temperature; H1299-neo p53 null cells, ATP luminescence, 24 h, 32C; Potency, µM (titrated, usually from 46.1 µM), inactives show top-dose activity change, negative = cytotoxicity, most hits filed as cytotoxic; 0.62% of 55,000 active; AID 903;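 further: potency means the concentration at half of the fitted maximal effect; 0% = DMSO only and -100% = full killing by 100 µM tamoxifen; nearly all actives have a fitted effect of over 55% in size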
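Luminescent ATP readout gave cell viability of p53-null H1299-neo cells after a 24 h compound exposure at the permissive 32C. Titrations ran up to 46 uM, and AC50s were fitted with the standard Hill equation.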
OvCa metastasis – blocks SKOV3ip1 adhesion and invasion in omental model. SKOV3ip1-GFP adhesion/invasion on 3D omental model, fluorescence. Potency, µM (titrated, usually from 45.8 µM), for the others: at the top dose activity change, negative = inhibition, actives largely listed as inhibitors. 0.1% of 46,000 active. AID 1963576;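 further: potency means the concentration at half of the fitted maximal effect; plate controls were DMSO wells for no effect and tomatine positive control wells for full effect; nearly all actives have a fitted effect of over 65% in size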
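qHTS, 4-pt dose (0.36-46 umol/L); SKOV3ip1-GFP, 1,200 cells/well, no FBS; primary omental fibroblast/mesothelial co-culture 48 h pre-grown; 2 h RT + 16 h 37 C; PBS wash, 4% PFA; GFP count 488/509 nm.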
GALC G270D act – raises human GALC G270D mutant activity in cells | P54803 | 145M-Twi-hGALC-G270D cells, HMU-beta-Gal fluorescence, 48 h | Potency, µM (series often up to 57.5 µM), hits mostly activators | 0.1% of 45,000 active | AID 1159614; further: potency means the concentration at half of the fitted maximal effect; 0% is about no effect; nearly all actives have a fitted effect of over 65% in size
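qHTS, 1536-well; 145M-Twi-hGALC-G270D cells (WT line also made) in DMEM/F12 + 10% FBS; compound incubation on live cells; HMU-β-gal 0.1 mM final, pH 5.2, NaTC; carbonate stop; fluorescence increase = enhanced residual activity.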
DRV1 agonist – GPR32 (DRV1) agonism, beta-arrestin recruitment; O75388; 2.5% of 48,000 active; AID 1346428; CHO-K1 GPR32 beta-arrestin PathHunter luminescence, 90 min; zero percent set by DMSO-only wells; activation, % at 76.9 µM;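 active means activation of at least 60% and not above a set upper limit, about 1 call in 100 departs from these limits; inconclusive means activation of 40% to 60%, or above that upper limit; inactive means activation under 40%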; further: 0% is about no effect
Target sequence (O75388 whole entry, looked up): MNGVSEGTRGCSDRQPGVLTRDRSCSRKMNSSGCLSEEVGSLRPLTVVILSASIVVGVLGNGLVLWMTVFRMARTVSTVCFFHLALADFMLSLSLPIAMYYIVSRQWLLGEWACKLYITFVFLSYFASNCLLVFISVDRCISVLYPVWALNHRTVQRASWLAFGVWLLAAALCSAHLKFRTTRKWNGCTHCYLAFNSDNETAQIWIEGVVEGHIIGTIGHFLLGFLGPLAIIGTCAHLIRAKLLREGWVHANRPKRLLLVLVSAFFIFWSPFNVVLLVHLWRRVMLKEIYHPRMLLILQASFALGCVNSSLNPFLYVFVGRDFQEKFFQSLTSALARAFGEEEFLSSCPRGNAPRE
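Step 1: seed CHO-K1 GPR32 beta-arrestin cells, 2,500/well, overnight at 37 °C. Step 2: add compounds, 90 min at 37 °C. Step 3: detection reagent, 1 h ambient, then luminescence.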
NTMT1 inhibitor – blocks human N-terminal methyltransferase 1 activity; 2.5% of 59,000 active; NTMT1 MTase-Glo SAH luminescence, purified enzyme; Q9BV86; Potency, µM (series often up to 114 µM), for inactives: at the highest dose activity change, negative = inhibition, most hits filed as inhibitors; AID 1645870;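 further: potency means the concentration at half of the fitted maximal effect; plate controls were DMSO vehicle for no effect and no enzyme for full effect; nearly all actives have a fitted effect of over 65% in size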
Target sequence (Q9BV86 whole entry, looked up): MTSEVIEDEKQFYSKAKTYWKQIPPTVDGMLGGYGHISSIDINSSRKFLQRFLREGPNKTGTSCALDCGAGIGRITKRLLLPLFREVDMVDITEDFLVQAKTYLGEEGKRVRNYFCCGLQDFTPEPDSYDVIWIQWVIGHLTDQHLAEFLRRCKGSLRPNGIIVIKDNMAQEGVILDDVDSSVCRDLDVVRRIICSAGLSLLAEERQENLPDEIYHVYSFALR
p53null 39C tox – selectivity test: cytotoxicity in p53 null cells, nonpermissive temperature. 0.97% of 55,000 active. Potency, µM (series often up to 46.1 µM), inactives show at the highest dose activity, negative = cell killing, most hits filed as cytotoxic. H1299 p53-null (neo) cells, 39C, ATPlite viability, 24 h;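 further: potency means the concentration at half of the fitted maximal effect; 0% = DMSO only and -100% = full killing by 100 µM tamoxifen; nearly all actives have a fitted effect of over 50% in size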
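ATP-luminescence viability readout (ATPlite, 20 min RT) after 24 hr compound treatment at 39C of H1299-neo or H1299-p53A138V cells; titration up to 46 uM; normalized to DMSO and 100 uM tamoxifen; Hill-fit AC50.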
Active calls of the source: *; i = inactive; u = inconclusive; x = no result shown; ! = not confirmed by another sample; [ ] = another dose, or the depositor's remark. Unless noted, the call rests on the fitted dose curve; in most records, active means well fitted curve in the direction sought with a large enough effect; inconclusive means small, poorly fitted or top-dose-only effect, or another doubt; inactive means no such curve, though single readings can be large; an effect the other way counts as inactive or inconclusive.

SMILES | p53null 32C tox | OvCa metastasis | GALC G270D act | DRV1 agonist | NTMT1 inhibitor | p53null 39C tox
COc1ccc(-c2cc(C(=O)Nc3cccc(C(C)=O)c3)no2)cc1OC | 4.8% | -8.0% | x | 15.3 | x | -9.1%
Oc1cccc(C(Nc2ccccn2)c2ccc3cccnc3c2O)c1Cl (stereo unspecified) | u | -3.6% | x | 81.0* | x | 3.98µM*
CC(C)(C)C1CCN(C(=O)n2ncc(C(O)(c3ccccc3)c3ccccc3)n2)CC1 | x | x | x | x | 4.0%[57.5 µM] | x
CN(C)c1ccc(CNC(=O)C(Cc2ccccc2)NS(=O)(=O)c2ccc3c(c2)oc(=O)n3C)cc1 (stereo unspecified) | -0.3% | 4.3% | i | 94.3* | u | -6.3%
CC(C)(C)OC(=O)N1CCN(c2ccc(NCc3coc(-c4ccc(C#N)cc4)c3)cc2)CC1 | x | x | x | x | -8.2% | x
O=C(NCc1cccc(Cl)c1)c1cc2c(s1)-c1ccccc1SC2 | 20.5% | -2.0% | i | -11.0 | 13.5% | -20.2%
Cc1ccc(C(=O)Nc2nnc(SCC(=O)N3CCCc4ccccc43)s2)cc1 | 1.26µM* | x | x | x | x | x
O=C(/C=C/c1cccnc1)c1ccncc1 | x | x | x | x | -18.7% | x
CC1CCCN(c2ncnc3c2cnn3-c2ccc(F)cc2)C1 (stereo unspecified) | 2.82µM* | -1.5% | i | u | -21.5% | u
CC1(COc2ccc(CC3SC(=O)NC3=O)cc2)CCCCC1 (stereo unspecified) | x | x | i | u | u | x
CC1OC(O[C@@H]2[C@@H](O)[C@H](OC(=O)[C@]34CCC(C)(C)C[C@H]3C3=CCC5[C@@]6(C)CC[C@H](O[C@@H]7O[C@H](C(=O)O)[C@@H](O)[C@H](O[C@@H]8OC[C@@H](O)[C@H](O)[C@H]8O)[C@H]7O[C@@H]7O[C@H](CO)[C@H](O)[C@H](O)[C@H]7O)[C@@](C)(C=O)C6CC[C@@]5(C)[C@]3(C)C[C@H]4O)O[C@H](C)[C@@H]2OC2OC(C)C(OC3OCC(O)C(O)C3O)C(O)C2O)C(O)C(O)C1O (stereo partly specified) | x | x | x | x | 3.6%[6.45 µM] | x
CCn1c(=O)cc(OCC(=O)N2CCN(c3ccc(OC)cc3)CC2)c2ccccc21 | -7.3% | -7.7% | i | 80.8* | -6.4% | -18.5%
COc1ccc(CCNC(=O)Cn2nc(C)c3c(C)n(-c4ccc(C)cc4)nc3c2=O)c(OC)c1 | 1.8% | -19.6% | i | -2.9 | 44.7µM* | 3.0%
CC(=O)c1ccc(NC(=O)c2nc3ccccc3n(C)c2=O)cc1 | 2µM* | -25.5% | i | 5.2 | -22.4% | 3.3%
Cc1ccc2sc(N(Cc3cccnc3)C(=O)CCS(=O)(=O)c3ccccc3)nc2c1C | -11.0% | u | i | -14.8 | -3.8% | 4.8%
COc1cc2ncnc(Nc3cccc(Cl)c3)c2cc1OC | x | 4.0% | x | 0.8 | 25.1µM* | x
CCOC(=O)c1cccc(NC(=O)c2cc3cc4ccc(C)cc4nc3s2)c1 | -1.4% | i | i | 0.7 | 0.8% | -17.1%
O=C(NC1CCCCC1)c1ccc(S(=O)(=O)N2CCCC2)cc1 | -1.1% | x | x | x | x | -5.4%
COc1cc2c(cc1O)CCC1C2CC[C@@]2(C)C1CC[C@@H]2O (stereo partly specified) | x | -21.4% | x | x | u | x
Cc1cc(N[S+](=O)([O-])c2ccc(NC(=O)Cc3ccc4nccnc4c3)cc2)no1 | x | x | x | x | 6.4% | x
CCN(CC)CCn1c(-c2ccccc2)nc2c(NCCO)nc(C)nc21 | x | x | x | x | 89.1µM* | x
O=C(COc1ccccc1)NC1CC(=O)N(c2ccc3c(c2)OCCO3)C1 (stereo unspecified) | 1.6% | 13.2% | i | -1.3 | 0.4% | 20.8%
COc1cc2nc(SCC(=O)Nc3c(C)cc(C)cc3C)n3nc(CCn4c(C)nc5ccccc54)nc3c2cc1OC | 7.5% | -4.9% | i | 83.2* | 3.8% | -9.2%
Clc1ccccc1-c1ccc2ncnc(NCc3cccs3)c2c1 | x | x | x | x | 4.6% | x
N#Cc1ccc(-c2ccc(=O)n(CC(=O)NCCc3ccccc3)n2)cc1 | x | x | x | x | 17.4% | x
SMILES | p53null 32C tox | OvCa metastasis | GALC G270D act | DRV1 agonist | NTMT1 inhibitor | p53null 39C tox
C[n+]1cc(NC(=O)c2cccc(C(=O)Nc3cc4ccccc4[n+](C)c3)n2)cc2ccccc21 | x | x | x | x | 50.1µM* | x
c1csc(-c2nc3ccccn3c2Nc2ccc3c(c2)OCCO3)c1 | -13.8% | -2.7% | i | -2.8 | u | -2.8%
Cc1nc2cccnc2n1C1CCN(C(=O)Nc2ccc(Cl)cc2)CC1 | -4.0% | i | i | 87.7* | 3.9% | -6.3%
CCOc1cc(C(=O)Nc2ccc(NC(=O)c3cc4ccccc4o3)c(OC)c2)cc(OCC)c1OCC | 3.4% | u | i | 105.2* | 4.6% | -5.0%
CC(C)C[C@@H](N)C(=O)N[C@H]1C(=O)N[C@@H](CC(N)=O)C(=O)N[C@H]2C(=O)N[C@H]3C(=O)N[C@H](C(=O)N[C@H](C(=O)O)c4cc(O)cc(O)c4-c4cc3ccc4O)[C@H](O)c3ccc(c(Cl)c3)Oc3cc2cc(c3O[C@@H]2O[C@H](CO)[C@@H](O)[C@H](O)[C@H]2O[C@H]2C[C@](C)(N)[C@H](O)[C@H](C)O2)Oc2ccc(cc2Cl)[C@H]1O | x | x | x | x | -4.3%[29.8 µM] | x
COc1cccc(OCc2cc(=O)n3c(-c4ccccc4)csc3n2)c1 | -2.8% | 19.7% | i | 120.6* | -6.2% | -8.1%
CCOc1ccc(C(=O)Nc2ccc(-c3nc4cc(C(C)C)ccc4o3)cc2)cc1Cl | 1.0% | 2.2% | i | 84.0* | 13.3% | -8.7%
COc1ccc(C(=O)Nc2ccc(C(=O)OCC(=O)c3cccc4ccccc34)cc2)cc1 | x | x | x | x | x | 23.5%
COCCCNC(=O)c1ccc(CSc2nc3cccnc3n2Cc2ccc(OC)cc2)cc1 | 3.8% | i | i | -9.6 | -4.9% | -25.3%
CCc1ccccc1N1C(=O)N(Cc2cccc(Cl)c2)c2ccccc2S1(=O)=O | 2.2% | 2.5% | i | -7.2 | 89.1µM* | 15.4%
Oc1ccc(/C=C/c2cc(O)cc(O)c2)cc1 | x | x | i | -1.1 | 44.7µM*! | x
Cc1cc(-c2nc(C(=O)Nc3cn(C4CCOCC4)nc3C(N)=O)co2)ccn1 | x | x | x | x | 3.1% | x
CC(=O)c1c(C)cccc1O[C@@H]1O[C@H](CO)[C@@H](O)[C@H](O)[C@H]1O | x | x | x | x | 8.4%[29.8 µM] | x
N=c1n(CCN2CCCCC2)c2ccccc2n1CC(O)COc1ccc(Cl)cc1Cl (stereo unspecified) | 17.8µM* | u | i | 69.6* | u | 12.6µM*
COc1cc(O)c(C(CC(=O)N2CC(C)CC(C)C2)c2ccc3c(c2)OCCO3)c(OC)c1 (stereo unspecified) | x | x | x | x | 42.8% | x
CCc1ccc(NC(=O)c2[nH]c(C)c(C(C)=O)c2C)cc1S(=O)(=O)Nc1ccc(C#N)cc1 | x | x | x | x | 16.9% | x
Cc1ccc(NC(=O)CSc2nc3ccc(NC(=O)c4ccco4)cc3s2)cc1 | -8.1% | -18.3% | i | 98.5* | -19.9% | u
Cc1cccc(-n2ncc3c(N4CCCCCC4)ncnc32)c1 | u | 8.2% | i | -6.5 | -29.5% | 14.6%
C[C@H]1O[C@@H](O[C@H]2CC[C@@]3(C)[C@H](CC[C@@H]4[C@@H]3C[C@@H](O)[C@]3(C)[C@@H](C5=CC(=O)OC5)CC[C@]43O)C2)C[C@H](O)[C@@H]1O[C@H]1C[C@H](O)[C@H](O[C@H]2C[C@H](O)[C@H](O[C@@H]3O[C@H](CO)[C@@H](O)[C@H](O)[C@H]3O)[C@@H](C)O2)[C@@H](C)O1 | x | x | i | 76.2* | 37.5%[57.5 µM] | x
